The structures appear in SMILES notation. Values without a mark were called inactive. The rule behind the calls is not given here.

The assay deals with Pantothenate synthetase (Mycobacterium tuberculosis (strain ATCC 25618 / H37Rv)) (UniProt P9WIL5). Briefly: Recombinant Mtb pantothenate synthetase (PanC) inhibitors, coupled enzyme, confirmatory (AID 375).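 Note: 0% = full reaction with vehicle and 100% = no enzyme background.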 The note with it: coupled enzyme assay; at 10 µM, active compounds read high.
Sequence of Pantothenate synthetase (Mycobacterium tuberculosis (strain ATCC 25618 / H37Rv)) (P9WIL5 whole entry, looked up): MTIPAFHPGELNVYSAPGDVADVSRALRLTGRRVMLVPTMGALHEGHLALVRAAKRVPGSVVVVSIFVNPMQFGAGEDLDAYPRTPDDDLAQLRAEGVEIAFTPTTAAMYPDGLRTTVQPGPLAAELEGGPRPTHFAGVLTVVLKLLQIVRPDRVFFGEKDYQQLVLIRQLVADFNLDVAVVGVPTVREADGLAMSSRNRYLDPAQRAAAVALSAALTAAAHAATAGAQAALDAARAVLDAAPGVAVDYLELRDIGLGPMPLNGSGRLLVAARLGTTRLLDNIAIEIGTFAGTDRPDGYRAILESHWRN
Usually inhibition stands for the percentage by which the read-out fell short of the control. As to `CCn1cc(C(=O)NC2CCc3ccccc32)c(=O)c2ccc(C)nc21` (stereo not given), the inhibition is 0%.
Regarding `CCOC(=O)Nc1c(C(=O)OC)[nH]c2cccc(OC)c12`, the inhibition was 0%.
For the molecule `NC(=O)c1c(NC(=O)Cc2cccs2)sc2c1CCC2`, the inhibition is 0%.
For `C[C@]12CC[C@@H]3c4ccc(OC(=O)c5ccccc5)cc4CC[C@H]3[C@@H]1CC[C@@H]2O` the value was 0%.
For `Cc1ccc(-n2c3c(cc(C(=O)O)c2=O)C(=O)CC(C)(C)C3)cc1` the value was 3%; for `Cn1c(=O)cc(OCCCC(=O)Nc2ccc3c(c2)OCCO3)c2ccccc21`, 1%.
For `CCOC(=O)Cc1nnc(NC(=O)c2ncn[nH]2)s1` the value was 0%.
`Cn1c(SCC(=O)Nc2cccc3ccccc23)nc(O)cc1=O`: the inhibition was 0%.
For `CC(C)CNC(=O)c1c(N)n(/N=C/c2ccccn2)c2nc3ccccc3nc12`, the inhibition is 0%.
Turning to `Cc1cc(C)nc(NC(=O)c2cnc3sccn3c2=O)n1`, the inhibition is 13%.
For the molecule `C=CCn1c(-c2ccc(OC)cc2)nc2ccccc21`, the inhibition was 0%.
On to `O=C(CCN1CCOCC1)Nc1cccc(Br)c1`, for which the inhibition is 10%.
`Cn1c(=O)c2c(nc(SCC(=O)O)n2Cc2cccc(C(F)(F)F)c2)n(C)c1=O`: the inhibition was 8%.
For the molecule `O=C(NC1CCN(Cc2nnnn2CCc2ccccc2)CC1)c1ccccc1F`, the inhibition is 3%.
On to `CCOC(=O)c1c(C)[nH]c(C(=O)Cn2c(=O)oc3ccccc32)c1C`, for which the inhibition was 4%.
`CCN(CC)C1CCCCC1NS(=O)(=O)c1ccc(Cl)cc1` (stereo not given): the inhibition was 0%.
As for `N#C/C(C(=O)NCc1ccco1)=C1/SC(Cc2ccc(F)cc2)C(=O)N1c1ccccc1` (stereo not given), the inhibition was 0%.
For the molecule `COCCn1nnnc1CN(Cc1cccnc1)Cc1cc2cc(OC)ccc2[nH]c1=O`, the inhibition is 6%.
As to `Cn1c(SCC(=O)O)nnc1C1CCCCC1`, the inhibition was 1%.
With `CCCCc1oc2ccccc2c1C(=O)c1cc(I)c(OCCN(CC)CC)c(I)c1`, the inhibition is 8%.
Turning to `O=C(O)c1cccc(S(=O)(=O)N2CCOCC2)c1`, the inhibition was 2%.
Take `Cn1c(=O)c2c3c(sc2n2c(SCC(=O)c4ccc(Cl)cc4)nnc12)COC(C)(C)C3`: the inhibition is 0%.
Consider `CCOC(=O)N1CCN(S(=O)(=O)c2ccc(OCC)c(C)c2)CC1`, for which the inhibition is 0%.
`COC(=O)c1cc(Br)c(=O)n(CCc2ccc(F)cc2)c1`: the inhibition was 0%.
Take `CC1=C(C(=O)NC2CCCC(C)C2C)C2(CCCCC2)OC1=O` (stereo not given): the inhibition was 0%.
In the case of `COC(=O)c1[nH]c2ccc(F)cc2c1NS(=O)(=O)c1ccc(OC)cc1OC`, the inhibition was 14%.
Consider `CCCCCCOC(=O)C(C#N)c1nc2ccccc2nc1N1CCCCC1` (stereo not given), for which the inhibition is 0%.
Turning to `CCSc1nnc(NC(=O)c2cc(C)oc2C)s1`, the inhibition was 11%.
For `CCCN1C2=C(C(=O)CCC2)C(c2ccc(O)c(Br)c2)C2=C1CCCC2=O` the value was 0%; for `Cc1ccc(N2CC(C(=O)N3CCN(C(=O)c4ccco4)CC3)CC2=O)cc1` (stereo not given), 0%; for `O=C(Nc1ccc2c(c1)OCO2)N1CCN(c2ncccn2)CC1`, 0%.
As for `O=C(NCc1ccccc1)C1CCN(S(=O)(=O)c2cccc3cccnc23)CC1`, the inhibition is 0%.
For `Cn1nnc2cc(C(=O)N3CCCCCC3)ccc21` the value was 0%; for `CCCCN(CC)S(=O)(=O)N1CCC(C(=O)NCc2ccc(F)cc2)CC1`, 6%; for `COc1ccc(CC(NC(C)=O)C(=O)NC2CCN(C(=O)Nc3ccc(C#N)cc3)CC2)cc1OC` (stereo not given), 10%.
With `Fc1ccc(-n2c(Cc3ccccc3)nnc2SCc2nc(-c3cccs3)no2)cc1`, the inhibition is 0%.
As to `CCCC1(C(=O)OC)NC(c2cc(OC)c(OC)c(OC)c2)C2C(=O)N(CC)C(=O)C21` (stereo not given), the inhibition was 0%.
As to `Cc1cc(C)nc(NC2=NCC(=O)N2c2ccccc2Br)n1`, the inhibition is 0%.
As for `CC1Cc2ccccc2N1NC(=O)c1ccc(Cl)c(S(N)(=O)=O)c1` (stereo not given), the inhibition was 0%.
As to `Cc1ccc2oc(=O)c3cnn(CC(=O)N4CCCCC4C)c3c2c1` (stereo not given), the inhibition was 0%.

The values are drawn from PubChem BioAssay.
